# Experimental data: PubChem BioAssay AID1159580 (chemical genetic matrix, 2015)
# Values joined by “and” are separate entries in the source; they are usually repeats but may differ in a detail not shown here. Identical values can stand only once. In all, about 5,500 compounds went through this assay and about 2,000 (36%) were called active. About 18% were inconclusive and are not listed. Some of the results follow. Unmarked numbers belong to inactive results. Rule as the data show it: active = normalized growth mostly below about 0.91 (no sharp cut-off); inconclusive = no clear call, values can overlap the other calls; inactive = mostly above about 0.92.
# Test: chemical genetic growth profiling, strain panel (AID 1159580);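 also: tested at 20 µM; growth read once vehicle control cultures reached saturation at 30 °C; 1 = growth at the plate median or of vehicle wells; lower values mean less growth of the strain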
# Conditions: S. cerevisiae deletion strains, growth OD
compound,measurement,setting,value
O=C(Nc1ccccc1)Nc1ccccc1,normalized growth,"locus YAL021C, strain ccr4, hits give low values",0.977
same,normalized growth,"locus YAL026C, strain drs2, hits give low values",0.951
same,normalized growth,"locus YAL030W, strain snc1, hits give low values",0.992
same,normalized growth,"locus YBL061C, strain skt5, hits give low values",0.967
same,normalized growth,"locus YBR009C, strain hhf1, hits give low values",0.957
same,normalized growth,"locus YBR021W, strain FUR4, hits give low values",0.935
same,normalized growth,"locus YBR023C, strain chs3, hits give low values",0.954
same,normalized growth,"locus YBR171W, strain sec66, hits give low values",0.954
same,normalized growth,"locus YBR229C, strain ROT2, hits give low values",1
same,normalized growth,"locus YBR231C, strain swc5, hits give low values",0.942
same,normalized growth,"locus YBR279W, strain paf1, hits give low values",0.973
same,normalized growth,"locus YCL011C, strain gbp2, hits give low values",0.93
same,normalized growth,"locus YCL016C, strain dcc1, hits give low values",0.943
same,normalized growth,"locus YCL029C, strain bik1, hits give low values",1.02
same,normalized growth,"locus YCL069W, strain vba3, hits give low values",0.983
same,normalized growth,"locus YCR088W, strain abp1, hits give low values",0.971
same,normalized growth,"locus YDL005C, strain med2, hits give low values",0.956
same,normalized growth,"locus YDL035C, strain GPR1, hits give low values",1.1
same,normalized growth,"locus YDL040C, strain nat1, hits give low values",0.978
same,normalized growth,"locus YDL074C, strain BRE1, hits give low values",1.28 [resistant] (active)
same,normalized growth,"locus YDL101C, strain DUN1, hits give low values",0.998
same,normalized growth,"locus YDL185W, strain tfp1, hits give low values",0.99
same,normalized growth,"locus YDL192W, strain arf1, hits give low values",0.978
same,normalized growth,"locus YDR001C, strain nth1, hits give low values",0.968
same,normalized growth,"locus YDR069C, strain doa4, hits give low values",0.964
same,normalized growth,"locus YDR101C, strain arx1, hits give low values",0.983
same,normalized growth,"locus YDR137W, strain rgp1, hits give low values",0.955
same,normalized growth,"locus YDR150W, strain NUM1, hits give low values",1.03
same,normalized growth,"locus YDR159W, strain sac3, hits give low values",1.04
same,normalized growth,"locus YDR162C, strain NBP2, hits give low values",1.1
same,normalized growth,"locus YDR195W, strain ref2",0.991
same,normalized growth,"locus YDR297W, strain sur2, hits give low values",0.969
same,normalized growth,"locus YDR318W, strain mcm21, hits give low values",0.989
same,normalized growth,"locus YDR334W, strain swr1, hits give low values",0.959
same,normalized growth,"locus YDR335W, strain msn5, hits give low values",0.952
same,normalized growth,"locus YDR388W, hits give low values",0.991
same,normalized growth,"locus YDR392W, strain spt3, hits give low values",0.932
same,normalized growth,"locus YDR502C, strain sam2, hits give low values",0.977
same,normalized growth,"locus YEL003W, strain gim4, hits give low values",0.977
same,normalized growth,"locus YEL037C, strain rad23, hits give low values",0.97
same,normalized growth,"locus YEL061C, strain CIN8 (second series), hits give low values",0.97
same,normalized growth,"locus YER015W, strain faa2, hits give low values",0.957
same,normalized growth,"locus YER016W, strain bim1, hits give low values",0.962
same,normalized growth,"locus YER110C, hits give low values",0.967
same,normalized growth,"locus YER111C, strain swi4, hits give low values",0.974
same,normalized growth,"locus YER155C, strain BEM2 (second series), hits give low values",0.978
same,normalized growth,"locus YER155C, strain BEM2, hits give low values",1.01
same,normalized growth,"locus YER167W, strain BCK2, hits give low values",1
same,normalized growth,"locus YFR010W, strain ubp6, hits give low values",0.987
same,normalized growth,"locus YGL078C, strain dbp3, hits give low values",0.98
same,normalized growth,"locus YGL086W, strain mad1, hits give low values",0.977
same,normalized growth,"locus YGL167C, strain pmr1, hits give low values",0.972
same,normalized growth,"locus YGL173C, strain kem1, hits give low values",0.97
same,normalized growth,"locus YGL227W, strain vid30, hits give low values",0.967
same,normalized growth,"locus YGL240W, strain doc1, hits give low values",0.915
same,normalized growth,"locus YGL248W, strain PDE1, hits give low values",1.08
same,normalized growth,"locus YGL253W, strain hxk2, hits give low values",0.924
same,normalized growth,"locus YGR078C, strain PAC10, hits give low values",1.07
same,normalized growth,"locus YGR135W, strain pre9, hits give low values",0.985
same,normalized growth,"locus YGR252W, strain gcn5, hits give low values",0.91
same,normalized growth,"locus YHR013C, strain ard1, hits give low values",0.945
same,normalized growth,"locus YHR027C, strain rpn1, hits give low values",0.967
same,normalized growth,"locus YHR030C, strain SLT2, hits give low values",1.01 and 1.02
same,normalized growth,"locus YHR079C, strain IRE1 (second series), hits give low values",0.995
same,normalized growth,"locus YHR079C, strain IRE1, hits give low values",1
same,normalized growth,"locus YHR094C, strain hxt1, hits give low values",0.975
same,normalized growth,"locus YHR129C, strain ARP1, hits give low values",0.997
same,normalized growth,"locus YHR142W, strain chs7, hits give low values",0.887
same,normalized growth,"locus YHR200W, strain rpn10, hits give low values",0.997
same,normalized growth,"locus YIL066C, strain RNR3, hits give low values",0.996
same,normalized growth,"locus YIL073C, strain SPO22, hits give low values",1.38 [resistant] (active)
same,normalized growth,"locus YIL125W, strain kgd1, hits give low values",0.977
same,normalized growth,"locus YIR030C, strain dcg1, hits give low values",0.975
same,normalized growth,"locus YJL092W, strain hpr5, hits give low values",0.969
same,normalized growth,"locus YJL095W, strain BCK1 (second series), hits give low values",0.991
same,normalized growth,"locus YJL095W, strain BCK1, hits give low values",1.09 and 1
same,normalized growth,"locus YJL115W, strain asf1, hits give low values",0.932
same,normalized growth,"locus YJL129C, strain trk1, hits give low values",0.998
same,normalized growth,"locus YJL134W, strain LCB3, hits give low values",1
same,normalized growth,"locus YJL154C, strain vps35, hits give low values",0.965
same,normalized growth,"locus YJL164C, strain tpk1, hits give low values",0.961
same,normalized growth,"locus YJL166W, strain qcr8, hits give low values",0.952
same,normalized growth,"locus YJL168C, strain set2, hits give low values",0.98
same,normalized growth,"locus YJL187C, strain SWE1 (second series), hits give low values",0.99
same,normalized growth,"locus YJR066W, strain TOR1, hits give low values",0.95
